Inconclusive results are not listed. The source made the active and inactive calls. Unless noted, calls follow the shape of the dose curve; as a rule, active = well fitted curve in the direction sought with a large enough effect in the repeat runs; inconclusive = weak or mixed curves; inactive = no such curve, though single readings can be large; an effect the other way counts as inactive or inconclusive.

Assay [1] in a line: qHTS assay to test for compound auto fluorescence at 535 nm (green) in HEK293 cells (AID 720680). Conditions: green autofluorescence 485/535 nm; series mostly up to 91.3 µM. In general terms: In qHTS, concentration-response curves come from the screen itself.
The nature of assay [2]: qHTS assay to test for compound auto fluorescence at 460 nm (blue) in HEK293 cell free culture (AID 720681). Conditions: cell-free medium, autofluorescence 405/460 nm (blue); series mostly up to 91.3 µM. Put shortly:
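Blue fluorescence (Ex 405/Em 460 nm, triamterene-equivalent) was read immediately after pin transfer of compound or DMSO into medium (DMEM, 10% FBS) without cells.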

Assay [3] in a line: qHTS assay to test for compound auto fluorescence at 535 nm (green) in HEK293 cell free culture (AID 720682). The settings on record: cell-free medium, green autofluorescence 485/535 nm, hits give high values; series mostly up to 91.3 µM. In short, it runs like this:
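Read-out: 485/535 nm fluorescence intensity, calibrated against fluorescein. Medium only (DMEM + 10% FBS, no cells); test compound or DMSO vehicle added by pintool before plate reading.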

Assay [4] is described as follows: qHTS assay to test for compound auto fluorescence at 590 nm (red) in HEK293 cell free culture (AID 720683). Conditions: cell-free medium autofluorescence, Ex540/Em590 red; series mostly up to 91.3 µM. In short, it runs like this: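 Red-channel autofluorescence of compounds in culture medium (DMEM, 10% FBS), no cells, measured at 540/590 nm. Rose Bengal sodium is the reference fluorophore for equivalence.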

Assay [5] can be described thus: qHTS assay to test for compound auto fluorescence at 590 nm (red) in HepG2 cell free culture (AID 720684). Conditions: cell-free medium autofluorescence, red 540/590 nm; series mostly up to 91.3 µM. In short, it runs like this:
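No cells present: MEM + 10% FBS only. Compound pinned in, red label read (540/590 nm). Activity = fluorescence equivalent to Rose Bengal sodium.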

Assay [6] is described as follows: qHTS assay to test for compound auto fluorescence at 460 nm (blue) in HepG2 cell free culture (AID 720685). Conditions: Cell-free culture medium, blue autofluorescence 405/460 nm; series mostly up to 91.3 µM. Put shortly:
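Cell-free plates of MEM plus 10% FBS received 23 nL compound or DMSO vehicle; blue-channel (405/460 nm) intensity scored against triamterene as reference fluorophore.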

Assay [7] is described as follows: qHTS assay to test for compound auto fluorescence at 535 nm (green) in HepG2 cell free culture (AID 720686). Conditions: Cell-free medium, green autofluorescence 485/535 nm; series mostly up to 91.3 µM.
A short description of assay [8]: qHTS assay to test for compound auto fluorescence at 460 nm (blue) in HepG2 cells (AID 720687). Conditions: autofluorescence 405/460 nm, 1 h; series mostly up to 91.3 µM. In short, it runs like this: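 Blue-channel autofluorescence (Ex/Em 405/460 nm, triamterene-equivalent) was measured after 1 hr compound exposure at 37 C, 5% CO2. Cells were HepG2, plated overnight at 37 C in MEM plus 10% FBS.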

Assay [9] is described as follows: qHTS assay to identify small molecule antagonists of the glucocorticoid receptor (GR) signaling pathway - cell viability counter screen (AID 720693). Also: nearly all actives have a fitted effect of over 55% in size. The settings on record: GR-bla HeLa viability, CellTiter-Glo luminescence, 18 h, with 5 nM dexamethasone present; series mostly up to 58.5 µM.
A short description of assay [10]: qHTS assay for identifying genotoxic compounds that show differential cytotoxicity against isogenic chicken DT40 cell lines with known DNA damage response pathways - wild type cell line (AID 743012). Also: nearly all actives have a fitted effect of over 60% in size. Also: potency is read from the fitted curve at half-maximal effect. The settings on record: DT40 wild type chicken cells viability, CellTiter-Glo, 40 h; series mostly up to 68.4 µM. In short, it runs like this: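 Viability by ATP luminescence (CellTiter-Glo, 30 min RT) after 40 h compound treatment at 37 C/5% CO2, using 300 parental DNA repair-proficient DT40 cells per well.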

A short description of assay [11]: qHTS assay for identifying genotoxic compounds that show differential cytotoxicity against isogenic chicken DT40 cell lines with known DNA damage response pathways - Rev3 mutant cell line (AID 743014). Also: nearly all actives have a fitted effect of over 55% in size. Also: potency is read from the fitted curve at half-maximal effect. Conditions: chicken DT40 Rev3-/- viability, CellTiter-Glo, 40 h; series mostly up to 68.4 µM.
Assay [12] in a line: qHTS assay for identifying genotoxic compounds that show differential cytotoxicity against isogenic chicken DT40 cell lines with known DNA damage response pathways - Rad54/Ku70 mutant cell line (AID 743015). Also: nearly all actives have a fitted effect of over 60% in size. Also: potency is read from the fitted curve at half-maximal effect. Conditions: DT40 Rad54/Ku70 mutant viability, CellTiter-Glo, 40 h; series mostly up to 66.8 µM.
The target of assay [13] is Androgen receptor (Homo sapiens) (UniProt P10275). In words: qHTS assay to identify small molecule agonists of the androgen receptor (AR) signaling pathway (AID 743036; active = well fitted activation curve with a large enough effect in the signal ratio in the repeat runs, with a control signal flat, not every such curve was filed as active; the % refers to the signal ratio). Conditions: HEK293 AR-UAS-bla GripTite, beta-lactamase FRET ratio, 16 h; series mostly up to 62.4 µM. Put shortly: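 HEK293 cells stably carrying a UAS-driven beta-lactamase reporter (GeneBLAzer AR-UAS-bla-GripTite) were plated at 2,000 cells/well, rested 4 h at 37C, then exposed to compounds in DMSO for 16 h. LiveBLAzer B/G FRET substrate was added for 2 h at room temperature; fluorescence read.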

For assay [14] the target is unchanged. Briefly: qHTS assay to identify small molecule agonists of the androgen receptor (AR) signaling pathway using the MDA cell line (AID 743040; also: nearly all actives have a fitted effect of over 20% in size). The settings on record: MDA-kb2 AR-luc cells, MMTV luciferase, 16 h, hits give high values; series mostly up to 70.3 µM. Put shortly:
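Stable MMTV-luciferase reporter in MDA-kb2 cells; note the promoter carries GR as well as AR response elements. 16 h compound treatment, 37C, 0% CO2; ONE-Glo luminescence endpoint.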

Assay [15] is described as follows: qHTS assay to identify small molecule antagonists of the androgen receptor (AR) signaling pathway using the MDA cell line - cell viability counter screen (AID 743041; also: nearly all actives have a fitted effect of over 45% in size; also: potency is read from the fitted curve at half-maximal effect). The settings on record: MDA-kb2 viability, CellTiter-Fluor, 16 h, cells co-treated with R1881 androgen agonist; series mostly up to 70.3 µM. In short, it runs like this: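 Using the breast carcinoma line MDA-kb2 AR-luc, test chemicals were co-incubated with R1881 for 16 h; CellTiter-Fluor reagent, added at 15.5 h, provided a fluorescence measure of live cells.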

Assay [16] concerns the target Androgen receptor (Homo sapiens) (UniProt P10275). In words: qHTS assay to identify small molecule antagonists of the androgen receptor (AR) signaling pathway using the MDA cell line (AID 743042; also: nearly all actives have a fitted effect of over 55% in size; also: potency is read from the fitted curve at half-maximal effect). Conditions: MDA-kb2 AR-luc, MMTV luciferase, R1881 antagonist, 16 h; series mostly up to 70.3 µM. In short, it runs like this: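 Antagonist mode: compounds plus R1881 agonist added to MDA-kb2 AR-luc cells, incubated 16 h at 37C. Luciferase reporter luminescence quantified, with multiplexed CellTiter-Fluor readout for cell viability.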

The nature of assay [17]: qHTS assay to identify small molecule antagonists of the androgen receptor (AR) signaling pathway - cell viability counter screen (AID 743033; also: nearly all actives have a fitted effect of over 45% in size; also: potency is read from the fitted curve at half-maximal effect). Conditions: AR-bla HEK293 viability, CellTiter-Glo luminescence, 16 h; series mostly up to 58.5 µM.
The target of assay [18] is Glucocorticoid receptor (Homo sapiens) (UniProt P04150). Briefly: qHTS assay to identify small molecule agonists of the glucocorticoid receptor (GR) signaling pathway (AID 720691; active = well fitted activation curve with a large enough effect in the signal ratio in the repeat runs, not every such curve was filed as active; the % refers to the signal ratio). Conditions: GR-bla HeLa, beta-lactamase reporter ratio, 18 h; activation: at 62.4 µM (top of the series). In short, it runs like this:
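Agonist-mode qHTS in HeLa cells stably expressing a glucocorticoid-response-element beta-lactamase reporter. Fluorescence intensity read with FRET substrate (2 h, room temperature) after 18 h compound treatment at 37 C.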

Assay [19] has the same target. In words: qHTS assay to identify small molecule antagonists of the glucocorticoid receptor (GR) signaling pathway (AID 720692; active = well fitted inhibition curve with a large enough effect in the signal ratio in the repeat runs, not every such curve was filed as active; the % refers to the signal ratio). Conditions: GR-bla HeLa, beta-lactamase FRET ratio, dexamethasone-stimulated, 18 h; series mostly up to 58.5 µM. Put shortly:
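Inhibition of dexamethasone-driven (5 nM final) beta-lactamase expression was measured in GRE-reporter HeLa cells over 18 h at 37C. Fluorescence was read after 2 h with the B/G FRET substrate at room temperature.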

Assay [20] has as its target Androgen receptor (Homo sapiens) (UniProt P10275). Briefly: qHTS assay to identify small molecule antagonists of the androgen receptor (AR) signaling pathway (AID 743035; active = well fitted inhibition curve with a large enough effect in the signal ratio in the repeat runs, not every such curve was filed as active; the % refers to the signal ratio; also: potency is read from the fitted curve at half-maximal effect). The settings on record: HEK293 AR-UAS-bla, R1881-stimulated, beta-lactamase FRET, 16 h; series mostly up to 58.5 µM. Put shortly:
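Antagonist mode: AR-bla HEK293 cells co-treated with test compounds and agonist R1881 for 16 h at 37C, 5% CO2. Beta-lactamase activity read as FRET fluorescence after 2 h room-temperature substrate loading.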

Sequence of Glucocorticoid receptor (Homo sapiens) (P04150 whole entry, looked up): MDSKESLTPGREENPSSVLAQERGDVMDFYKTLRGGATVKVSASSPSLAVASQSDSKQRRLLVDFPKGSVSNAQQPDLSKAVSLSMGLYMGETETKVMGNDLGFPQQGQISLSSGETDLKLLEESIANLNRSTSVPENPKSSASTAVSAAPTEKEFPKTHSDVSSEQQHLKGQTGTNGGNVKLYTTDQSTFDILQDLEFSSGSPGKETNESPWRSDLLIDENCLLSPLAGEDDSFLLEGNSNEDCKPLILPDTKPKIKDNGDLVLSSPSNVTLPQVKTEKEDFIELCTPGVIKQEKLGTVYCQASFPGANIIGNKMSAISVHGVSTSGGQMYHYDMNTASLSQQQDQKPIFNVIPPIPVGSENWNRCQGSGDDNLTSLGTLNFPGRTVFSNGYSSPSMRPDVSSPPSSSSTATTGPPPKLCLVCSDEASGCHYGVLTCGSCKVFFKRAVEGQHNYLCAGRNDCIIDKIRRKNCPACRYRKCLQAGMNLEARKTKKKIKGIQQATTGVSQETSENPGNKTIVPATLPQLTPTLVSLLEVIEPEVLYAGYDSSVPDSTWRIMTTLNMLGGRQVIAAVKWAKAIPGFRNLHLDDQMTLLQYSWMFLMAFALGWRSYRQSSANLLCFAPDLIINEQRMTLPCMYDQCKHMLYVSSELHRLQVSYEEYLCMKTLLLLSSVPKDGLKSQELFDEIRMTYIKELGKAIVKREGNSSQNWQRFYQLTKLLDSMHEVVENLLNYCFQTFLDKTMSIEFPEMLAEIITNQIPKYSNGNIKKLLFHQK
Sequence of Androgen receptor (Homo sapiens) (P10275 whole entry, looked up): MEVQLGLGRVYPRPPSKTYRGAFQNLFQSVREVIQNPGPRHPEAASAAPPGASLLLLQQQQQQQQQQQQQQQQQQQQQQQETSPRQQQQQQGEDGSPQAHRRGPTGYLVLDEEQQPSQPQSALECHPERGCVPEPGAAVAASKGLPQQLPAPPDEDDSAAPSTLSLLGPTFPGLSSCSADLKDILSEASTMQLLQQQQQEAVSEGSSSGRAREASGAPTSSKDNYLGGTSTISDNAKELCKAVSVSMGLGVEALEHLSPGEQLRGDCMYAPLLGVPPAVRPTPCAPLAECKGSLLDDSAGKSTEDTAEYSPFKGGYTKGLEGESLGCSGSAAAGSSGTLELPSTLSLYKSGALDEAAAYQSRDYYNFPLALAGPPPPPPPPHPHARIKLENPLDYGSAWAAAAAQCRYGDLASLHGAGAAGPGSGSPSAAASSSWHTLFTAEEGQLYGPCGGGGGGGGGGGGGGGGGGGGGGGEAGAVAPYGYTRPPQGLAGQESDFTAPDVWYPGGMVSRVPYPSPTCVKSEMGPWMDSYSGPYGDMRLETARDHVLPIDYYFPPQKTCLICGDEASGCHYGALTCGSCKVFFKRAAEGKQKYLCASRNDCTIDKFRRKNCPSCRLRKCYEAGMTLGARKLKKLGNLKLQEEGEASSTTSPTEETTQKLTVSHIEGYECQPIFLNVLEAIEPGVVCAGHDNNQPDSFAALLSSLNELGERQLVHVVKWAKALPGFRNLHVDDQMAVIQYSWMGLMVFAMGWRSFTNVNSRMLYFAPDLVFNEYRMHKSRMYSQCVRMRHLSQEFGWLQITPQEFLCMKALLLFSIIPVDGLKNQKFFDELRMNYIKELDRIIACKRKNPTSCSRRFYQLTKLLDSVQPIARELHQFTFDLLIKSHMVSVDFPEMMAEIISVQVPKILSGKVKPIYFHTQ

On to `CCOP(=S)(OCC)SC(CCl)N1C(=O)c2ccccc2C1=O` (stereo unspecified), for which the call in assay [1], in [3], in assay [4], in [5], in assay [13] and in [14] was inactive. Moreover, the Potency entry in assay [2], in assay [6], in assay [7], in [8], in assay [9] and in assay [15] was “inactive” each time. For the same molecule, the Potency in assay [10] was 48.6 µM (active); in [11], 43.3 µM (active); in [12] it was 61.1 µM (active); in assay [16], 61.1 µM (active).
For the molecule `CCN1CCC2(CC1)COc1cc3c(cc12)N(C(=O)c1ccc(-c2ccc(-c4nnc(C)o4)cc2C)cc1)CC3`, the outcome in assay [1], in [3], in assay [4], in assay [5] and in [14] was inactive. Moreover, the Potency result in [2], in assay [6], in [7] and in assay [8] was “inactive” each time. Also, the Potency is 1.26 µM (active) in assay [10]; 1.42 µM (active) in assay [11]; 1 µM (active) in [12]; 6.38 µM (active) in assay [17]; 63.3 µM (active) in assay [16].
`BrCCCBr`: the molecule was called inactive in [1], in assay [3], in assay [4], in assay [5], in [13] and in [14]. In addition, the Potency result in [2], in [6], in [8], in assay [18], in assay [19] and in assay [9] was “inactive” each time. The Potency result in assay [10], in assay [11], in assay [12], in assay [17], in assay [20] and in [15] was “inactive” throughout. Besides, in assay [16], the Potency entry was “inactive”.
Consider `O=C(N[C@H]1N=C(c2ccccc2F)c2cccc3c2N(CC3)C1=O)c1cc2ccccc2[nH]1`, for which the result in [1], in assay [3], in assay [4] and in [5] was inactive. Besides, the Potency result in [2], in [6], in assay [7], in assay [8], in assay [9] and in assay [17] was “inactive” in each case. In assay [15], the Potency result was “inactive”. The Potency in assay [12] is 29.8 µM (active).
For the molecule `N#Cc1sc2c(=O)c3ccccc3c(=O)c=2sc1C#N`, the molecule was called inactive in [1], in assay [3], in [4], in assay [5] and in assay [14]. Moreover, the Potency result in assay [2], in [6], in assay [7] and in [8] was “inactive” each time. The Potency in assay [10] is 1.37 µM (active); in assay [12], 0.77 µM (active); in assay [17] it was 13.8 µM (active); in assay [20], 9.77 µM (active); in assay [15], 1.37 µM (active); in assay [16], 0.306 µM (active).
For `O=[N+]([O-])c1ccccc1-c1ccccc1`, the outcome in assay [1], in [3], in assay [4] and in assay [5] was inactive. In addition, the Potency entry in [2], in assay [6], in assay [7], in [8], in assay [10] and in assay [11] was “inactive” in each case. Also, the Potency entry in assay [12], in [17] and in [15] was “inactive” in each case.
Turning to `COC(=O)C(C)N(C(=O)c1ccco1)c1c(C)cccc1C` (stereo unspecified), the result in [1], in assay [3], in [4] and in assay [5] was inactive. Besides, the Potency result in assay [2], in assay [6], in [8], in assay [18], in assay [19] and in assay [9] was “inactive” throughout. Moreover, the Potency result in [17] and in [15] was “inactive” throughout.

Values taken from PubChem BioAssay (Tox21).
